ELG1 repair inh – ELG1-dependent DNA repair inhibition; HEK293T ELG1-luciferase reporter, luminescence, 16 h; DNA damage induced by 5-fluorouridine; Potency, µM (series often up to 46.1 µM), without a hit: at the highest dose activity change, negative = inhibition, most hits filed as inhibitors; hit rate 2.3% among 330,000; AID 504467; note: % is set by controls: 0 for no effect and ±100 for the full control effect; nearly all actives have a fitted effect of over 55% in size
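Luminescence from the luciferase reporter, measured 30 min after ONE-Glo reagent at room temperature, was the read-out. Beforehand, 2,000 cells per well were exposed for 16 hr at 37 °C to 5-fluorouridine together with compound or vehicle.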
ELG1 genotoxic – inducers of genotoxicity in HEK293T ELG1-luciferase cells; HEK293T ELG1-luciferase reporter, luminescence, 16 h; Potency, µM (titrated, usually from 46 µM), for inactives: at the highest dose activity change, positive = activation, actives largely listed as activators; hit rate 1.3% among 330,000; AID 504466; note: % of control where 0% means no effect; nearly all actives have a fitted effect of over 60% in size
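Screening used a luciferase reporter fused to human ELG1 in HEK293T cells. Luminescence was read on a CCD plate imager after 16 hr exposure and 30 min ONE-Glo incubation.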
Rab9 prom act – Rab9 promoter activation | AID 485297 | Potency, µM (highest dose often 9.22 µM), inactives show at the top dose activation, negative = inhibition, hits mostly activators | Huh7 Rab9 promoter-luciferase reporter, luminescence, 24 h | hit rate 2.8% among 320,000; note: % of control where 0% means no effect; nearly all actives have a fitted effect of over 60% in size
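Stable Rab9-luc Huh7, 1500 cells/well, 2 h settle; cmpd in DMSO, 24 h, 37 °C/5% CO2; luciferase reagent 10 min RT; luminescence.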
FLuc modulator – inhibits or activates purified firefly luciferase, miR-21 counter-screen; P08659; purified FLuc, Km substrates, luminescence inhibition; Potency, µM (titrated, usually from 57.5 µM), for the others: at the top dose activity change, negative = inhibition, hits mostly inhibitors; hit rate 6.9% among 360,000;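 note: plate controls were vehicle for no effect and reference inhibitor for full effect; nearly all actives have a fitted effect of over 55% in size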
Target sequence (P08659 whole entry, looked up): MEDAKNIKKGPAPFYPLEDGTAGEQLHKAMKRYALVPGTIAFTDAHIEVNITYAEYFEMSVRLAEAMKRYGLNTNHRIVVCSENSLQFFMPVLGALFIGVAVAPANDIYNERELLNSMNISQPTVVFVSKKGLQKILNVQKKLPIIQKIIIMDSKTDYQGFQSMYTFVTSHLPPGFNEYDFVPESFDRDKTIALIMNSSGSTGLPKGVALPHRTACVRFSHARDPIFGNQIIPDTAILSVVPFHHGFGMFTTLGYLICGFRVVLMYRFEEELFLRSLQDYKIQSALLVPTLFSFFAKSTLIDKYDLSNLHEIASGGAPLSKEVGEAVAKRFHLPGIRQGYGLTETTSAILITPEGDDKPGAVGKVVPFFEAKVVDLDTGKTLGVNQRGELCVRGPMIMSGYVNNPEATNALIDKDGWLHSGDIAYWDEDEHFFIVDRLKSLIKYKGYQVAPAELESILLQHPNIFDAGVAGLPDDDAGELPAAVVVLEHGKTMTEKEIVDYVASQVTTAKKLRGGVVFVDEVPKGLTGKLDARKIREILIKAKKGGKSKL
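Purified P. pyralis luciferase, 10 nM final, with Km-level 10 uM D-luciferin and 10 uM ATP in 50 mM Tris acetate pH 7.5, 10 mM Mg acetate, 0.01% Tween-20, 0.05% BSA; 6-point qHTS titration about 60 µM downward; luminescence read.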
NPC1 prom act – activates the NPC1 promoter. Huh7 NPC1 promoter luciferase reporter, 24 h. Potency, µM (series often up to 9.22 µM), for the others: at the top dose activation, most hits filed as activators. hit rate 2.4% among 320,000. AID 485313; note: % of control where 0% means no effect; nearly all actives have a fitted effect of over 60% in size
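Readout is luciferase luminescence, reflecting NPC1 promoter activation in stably transfected Huh7 cells after 24 h compound exposure at 37 °C in reduced-serum medium with 10% FBS.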
SMN2 splice enh – SMN2 splice variant enhancement | HEK293 SMN2-luciferase splicing reporter, luminescence, 30-36 h | Potency, µM (titrated, usually from 46.1 µM), without a hit: at the top dose activity change, positive = activation, hits mostly activators | hit rate 2.8% among 210,000; note: % of control where 0% means no effect; nearly all actives have a fitted effect of over 55% in size
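HEK293 cells carry an SMN2 […]–luciferase reporter in which exon 7 inclusion puts luciferase in frame. Cells were plated 10-12 h before compound addition, then incubated 30-36 h at 37C. ONE-Glo luminescence was read; sodium butyrate at 4.5 mM final served as control.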
* hit, by the source's call. Only some compounds are listed: those with a hit (about 9.4% of all), similar ones and a draw of the others. Calls come from the whole dose curve; as a rule, active = well fitted curve in the direction sought with a large enough effect; inconclusive = small, poorly fitted or top-dose-only effect, or another doubt; inactive = no such curve, though single readings can be large; an effect the other way counts as inactive or inconclusive. Potency is the fitted concentration of half-maximal effect.

What do the screens show for `Cc1c(C(=O)Nc2cccc(F)c2)oc2c1-c1nn(Cc3c(F)cccc3Cl)cc1CC2`?
FLuc modulator: 4%

Results for O=C(NC1CCCCCCC1)c1ccc(F)cc1 ?
ELG1 repair inh: inconclusive; ELG1 genotoxic: 10µM*; Rab9 prom act: 1.4µM*; FLuc modulator: 12µM*; NPC1 prom act: 1.4µM*

Results for O=C(Nc1cccc(O)c1)c1cccc(NC(=O)c2cccs2)c1 ?
ELG1 repair inh: 15%; ELG1 genotoxic: -12%; Rab9 prom act: 0%; FLuc modulator: 13µM*; NPC1 prom act: 15%

How did Cc1ccc(CCNC(=O)CCSCc2ccccc2Cl)cc1 do in these assays?
FLuc modulator: -20%

What do the screens show for `CCn1cc(C(=O)OCc2ccccc2)c(=O)c2ccc(C)nc21`?
ELG1 repair inh: -24%; ELG1 genotoxic: -5%; Rab9 prom act: -1%; FLuc modulator: 6%; NPC1 prom act: -4%; SMN2 splice enh: 13%

How did CSc1ccc(CCNC(=O)c2nn(C)c3c2CS(=O)(=O)c2ccccc2-3)cc1 do in these assays?
ELG1 repair inh: 26µM*; ELG1 genotoxic: -16%; Rab9 prom act: -1%; FLuc modulator: 0%; NPC1 prom act: 1%

Results for Cc1ccc(CSc2nncn3c2cc2sccc23)cc1 ?
FLuc modulator: 0%

How did c1ccc(Nc2ncnc3c2oc2ccccc23)cc1 do in these assays?
FLuc modulator: 21µM*; SMN2 splice enh: 0%

What do the screens show for `O=C(NC1CCCCC1)c1ccc(N2CCCC2=O)cc1`?
ELG1 repair inh: inconclusive; ELG1 genotoxic: inconclusive; Rab9 prom act: 28%; FLuc modulator: inconclusive; NPC1 prom act: inconclusive; SMN2 splice enh: inconclusive

Results for COc1ccc(NC(=O)CCc2nc3c(C)nn(-c4ccc(C)cc4)c3n(C)c2=O)c(OC)c1 ?
FLuc modulator: 5%

Results for COc1ccc2nc(NC(=O)c3ccc(S(=O)(=O)N4CCCC(C)C4)cc3)sc2c1 (centres undefined) ?
FLuc modulator: 0%

Results for CCOC(=O)N/N=C/c1cccc(Cl)c1Cl ?
ELG1 repair inh: inconclusive; ELG1 genotoxic: 11%; Rab9 prom act: 23%; FLuc modulator: 21µM*; NPC1 prom act: 17%; SMN2 splice enh: inconclusive

What do the screens show for `CC(C)(C)c1ccc(-c2nnc(NC(=O)c3ccccc3)s2)cc1`?
ELG1 repair inh: inconclusive; ELG1 genotoxic: 3%; Rab9 prom act: inconclusive; FLuc modulator: 1.7µM*; NPC1 prom act: inconclusive; SMN2 splice enh: 2%

What do the screens show for `COc1ccc(NC(=O)N2CCN(c3nc(-c4cccc(OC)c4)cs3)CC2)cc1`?
ELG1 repair inh: 18µM*; ELG1 genotoxic: -14%; Rab9 prom act: -4%; FLuc modulator: inconclusive; NPC1 prom act: -4%; SMN2 splice enh: -56%

How did CCOC(=O)N1CCN(C(=O)CNC(=O)c2nn(-c3ccc(OC)c(OC)c3)c(=O)c3ccccc23)CC1 do in these assays?
ELG1 repair inh: inconclusive; ELG1 genotoxic: -11%; Rab9 prom act: 12%; FLuc modulator: 6.7µM*; NPC1 prom act: 0%

Screening data deposited in PubChem BioAssay by National Center for Advancing Translational Sciences (NCATS).
